Values without a mark were called inactive. The source made the active and inactive calls. Calls come from the whole dose curve; as a rule, active = well fitted curve in the direction sought with a large enough effect in the repeat runs; inconclusive = weak or mixed curves; inactive = flat fitted curve, though single readings scatter.
Assay: qHTS assay to test for compound auto fluorescence at 535 nm (green) in HEK293 cell free culture (AID 720682)
Conditions: cell-free medium, green autofluorescence 485/535 nm, active compounds read high; series mostly up to 46 µM; activity change: at the top concentration
Description: U.S. Tox21 Program National Center for Advancing Translational Sciences [NCATS] NIH Chemical Genomics Center [NCGC] U.S. Environmental Protection Agency [EPA] National Institutes of Environmental Health Sciences [NIEHS] National Toxicology Program [NTP] U.S. Food and Drug Administration [FDA] Tox21 Assay Overview: Compound auto fluorescence often interferes with screening of the compound library against various biological targets and signaling pathways. Some of these compounds may have fluorophoric properties. Such properties may interfere with the assay outputs resulting in false positives and/or negatives. To decrease such complications and ensure the compound activities are relevant in terms of biological response, the Tox21 10K compound library was screened for auto fluorescence. From the fluorophores used as reporter signals in our screening assays, the auto fluorescence equivalencies of compounds against three fluorophores have been evaluated: Triamterene, Fluorescein and Rose Bengal sodium for blue, green and red fluorescence, respectively. The fluorescence intensities were measured using Excitation/Emission wavelengths at 405/460nm, 485/535nm and 540/590nm for blue, green and red labels, respectively. This assay includes the green fluorescence data.
Tox21 Assay Protocol Summary: 5 uL of culture medium (DMEM containing 10% FBS) per well was dispensed into black wall/clear bottom 1536-well plates using a Multidrop Combi Dispenser (ThermoFisher Scientific, Waltham, MA). After 23 nL compound or DMSO vehicle was transferred into assay plate by a pintool work station (Kalypsys, San Diego, CA), fluorescence intensities in the assay plates were measured by an Envision (PerkinElmer, Shelton, CT) plate reader using three labels for measuring blue, green and red fluorescence at […] 460, 535 and 590nm respectively.
% is set by controls: 0 for no effect and ±100 for the full control effect.

| Compound | activity change | outcome |
| --- | --- | --- |
| O=C(CCCN1CCC(O)(c2cccc(C(F)(F)F)c2)CC1)c1ccc(F)cc1 | -0.0096% | – |
| Cc1c(NC(C)C)c(=O)n(-c2ccccc2)n1C | -0.014% | – |
| O=c1n(CCO)c(=O)n(CCO)c(=O)n1CCO | – | inactive |
| OCCCC1CCCCC1 | -0.291% [at 91.3 µM] | – |
| CCOC(=O)Nc1ccc(NCc2ccc(F)cc2)nc1N | – | inactive |
| CC1(C)CO[C@@H](CC(=O)O)CN1 | 0.0149% | – |
| C1OCOCO1 | -0.0234% [at 95.7 µM] | – |
| CCN(Cc1ccncc1)C(=O)C(CO)c1ccccc1 (stereo not given) | 0.0672% | – |
| Brc1c(NC2=NCCN2)ccc2nccnc12 | -0.0542% | – |
| CC(C)CNCC(C)C | -0.025% [at 91.3 µM] | – |
| Cc1cccc(C)c1NC(=O)C(C)N (stereo not given) | 0.0221% [at 18.6 µM] | – |
| CC(=O)c1ccccc1O | 0.0513% [at 91.3 µM] | – |
| CC(=O)OCC(=O)[C@@]1(O)CC[C@H]2[C@@H]3CCC4=CC(=O)CC[C@]4(C)[C@H]3C(=O)C[C@@]21C | -0.0425% | – |
| CCOC(C)(C)C | -0.092% [at 95.7 µM] | – |
| CCCCC(CC)COC(=O)c1ccccc1O (stereo not given) | 0.0875% | – |
| Cn1cc(S(C)=O)c(=O)c2ccc(F)cc21 (stereo not given) | -0.119% | – |
| CC(C[N+](C)(C)C)OC(N)=O (stereo not given) | -0.0031% | – |
| CC(=O)OC/C=C(\C)CC/C=C(\C)CCC=C(C)C | -0.0315% [at 91.3 µM] | – |
| O=C(O)CCCc1ccccc1 | -0.0519% | – |
| NC(=O)COCCN1CCN(C(c2ccccc2)c2ccc(Cl)cc2)CC1 (stereo not given) | -0.0268% | – |

| Compound | activity change | outcome |
| --- | --- | --- |
| CCCCCCOC(=O)CCCCC(=O)OCCCCCC | 0.197% [at 91.3 µM] | – |
| C[N+](C)(C)CC(O)CC(=O)[O-] (stereo not given) | 0.0011% | – |
| FC1(F)C(F)(F)C(F)(F)C2(F)C(F)(F)C(F)(F)C(F)(F)C(F)(F)C2(F)C1(F)F (stereo not given) | 2.35% | – |
| C=COCC1CCC(CO)CC1 (stereo not given) | -0.0325% [at 91.3 µM] | – |
| COC(=O)c1ccc(C)cc1C1=NC(C)(C(C)C)C(=O)N1 (stereo not given) | -0.0015% [at 91.3 µM] | – |
| CCC=O | 0.11% [at 95.7 µM] | – |
| CC(=O)OCC(=O)[C@@]1(O)CCC2C3CCC4=CC(=O)CC[C@]4(C)C3[C@@H](O)C[C@@]21C (stereo not given in full) | 0.011% | – |
| CCCCCCCCCCCCN(CCCCCCCCCCCC)CCCCCCCCCCCC | 0.162% [at 91.3 µM] | – |
| N[C@H](C(=O)O)c1ccc(O)cc1 | -0.0236% | – |
| OC1CCCCC1c1ccccc1 (stereo not given) | 0.0502% [at 91.3 µM] | – |
| COc1ccccc1OCC(O)CN1CCN(CC(=O)Nc2c(C)cccc2C)CC1 (stereo not given) | 0.0016% | – |
| C=C(C)C(=O)OCCCCCCCC(C)C | 0.0445% [at 91.3 µM] | – |
| C[C@H]1C[C@@H](O)CC(C)(C)C1 | 0.0174% [at 91.3 µM] | – |
| CN(C)CCCN1c2ccccc2CCc2ccc(Cl)cc21 | – | inactive |
| CCCCCCCCCCCCCCCCC | -0.0306% [at 91.3 µM] | – |
| CC(C)(C)NCCNC(C)(C)C | -0.0717% [at 91.3 µM] | – |
| CCCC(=O)O[C@]1(C(=O)CO)CC[C@H]2[C@@H]3CCC4=CC(=O)CC[C@]4(C)[C@H]3[C@@H](O)C[C@@]21C | -0.088% | – |
| Cc1[nH]c(=O)c(C#N)cc1-c1ccc2nccn2c1 | -0.0426% | – |
| CN1CCCC1 | 0.01% [at 91.3 µM] | – |
| CN1CCC(=C2c3ccccc3CC(=O)c3sccc32)CC1 | 0.104% | – |
